Data on 9 compounds can be found in PubChem BioAssay.

SMILES strings stand for the structures. Calls of active or inactive are those of the source. Unless noted, the rule behind the calls is not given here.

Assay [1] is described as follows: compound effects on lung adenocarcinoma cell viability – A549, calcein-AM fluorescence, 48 h, basal, profiling panel (AID 1162). Note: test concentration not given here. The following applies: higher = more signal.
Assay [2] can be described thus: compound effects on differentiated 3T3-L1 adipocyte viability – cell-based, 3T3-L1 adipocytes, calcein-AM fluorescence, 48 h, basal, profiling panel (AID 1163). Note: test concentration not given here. The following applies: 3T3-L1 adipocytes viability, higher = more signal.
Assay [3] can be described thus: compound effects on hepatocellular carcinoma cell viability – HepG2, calcein-AM fluorescence, 48 h, basal, profiling panel (AID 1164). Note: test concentration not given here. The following applies: higher = more signal.
Assay [4] is described as follows: compound effects on multiple myeloma cell viability – MM1S, calcein-AM fluorescence, 48 h, basal, profiling panel (AID 1165).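 Note: viability of MM1S multiple myeloma cells under basal unstimulated conditions; test concentration not given here.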 The following applies: higher = more signal.
Assay [5] can be described thus: calcein-AM signal in unstimulated myeloma cells – cell-based, calcein-AM fluorescence, 48 h, PK04 Diversity Set, profiling panel (AID 1166).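 Note: cells grown under basal conditions without added stimulus; test concentration not given here.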 The following applies: RPMI8226 myeloma viability, higher = more signal.
Assay [6] can be described thus: JC-1 mitochondrial signal, unstimulated HepG2 cells – cell-based, JC-1 fluorescence, 24 h, 100 nL compound, profiling panel (AID 1167). Note: test concentration not given here. The conditions noted are these: HepG2 mitochondrial potential, higher = more signal.
A short description of assay [7]: JC-1 mitochondrial signal, unstimulated adipocytes – cell-based, JC-1 fluorescence, 3T3-L1 adipocytes, 24 h, 100 nL compound, profiling panel (AID 1168). Note: test concentration not given here. The conditions noted are these: JC-1 mitochondrial fluorescence, higher = more signal, called active from +8 up or from −8 down.
A short description of assay [8]: JC-1 mitochondrial signal, unstimulated myeloma cells – cell-based, JC-1 fluorescence, RPMI8226, 24 h, 100 nL compound, profiling panel (AID 1169). Note: test concentration not given here. The following applies: JC-1 mitochondrial potential fluorescence, higher = more signal.
The nature of assay [9]: JC-1 mitochondrial signal, unstimulated MM1S myeloma – cell-based, JC-1 fluorescence, 24 h, 100 nL compound, profiling panel (AID 1170). Note: test concentration not given here. The conditions noted are these: MM1S mitochondrial potential, higher = more signal.
Assay [10] is described as follows: resazurin metabolic signal in A549 cells – cell-based, resazurin fluorescence, 24 h, PK04 Diversity Set, profiling panel (AID 1171). Note: test concentration not given here. The conditions noted are these: A549 viability, higher = more signal, called active from +8 up or from −8 down. (In general: The colour change of resazurin is a common sign of viable cells or microbes.)
A short description of assay [11]: resazurin metabolic signal in HepG2 cells – cell-based, resazurin fluorescence, 24 h, PK04 Diversity Set, profiling panel (AID 1172). Note: test concentration not given here. The conditions noted are these: HepG2 viability, higher = more signal.
Assay [12] in a line: budding yeast growth changes without added modifier – OD600, strain BY4716, 24 h, basal condition, primary screen (AID 1173). The following applies: S. cerevisiae BY4716 growth, OD600, 24 h; higher = more signal, called active from +8 up or from −8 down.
Assay [13] in a line: viability profiling in MM1S myeloma cells – cell-based, resazurin fluorescence, basal, 24 h, PK04 Diversity Set, profiling panel (AID 1174). Note: test concentration not given here. The following applies: higher = more signal, called active from +8 up or from −8 down.
Assay [14] concerns the target Dihydroorotate dehydrogenase (quinone), mitochondrial (Plasmodium falciparum (isolate 3D7)) (UniProt Q08210). Description: inhibition of P. falciparum DHODH – biochemical, C-terminal His tag, absorbance 600 nm, primary screen (AID 1175).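 Note: recombinant parasite enzyme with a five histidine tag at its C terminus; test concentration not given here.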 The conditions noted are these: PfDHODH enzyme, DCIP absorbance 600 nm; higher = more signal, called active from +8 up or from −8 down.

Assay [15] in a line: inhibition of PAO1 biofilm formation – strain PAO1, LB-PBS medium, absorbance 600 nm, primary screen (AID 1176). Note: test concentration not given here. The conditions noted are these: P. aeruginosa PAO1 growth/biofilm, A600, 12 h; higher = more signal.
Assay [16] in a line: growth modulation of vineyard yeast isolate – strain RM11-1a, OD600, basal, 24 h, primary screen (AID 1177).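 Note: cultures grown under basal conditions with no added stressor; test concentration not given here.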 The conditions noted are these: S. cerevisiae RM11-1a growth, OD600, 24 h; higher = more signal, called active from +8 up or from −8 down.
Assay [17] can be described thus: growth of efflux-deficient E. coli DRC39 – strain DRC39, OD650, 24 h, E. coli filamentation inducers, primary screen (AID 1178).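 Note: growth measured as culture turbidity by optical density at 650 nm; test concentration not given here.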 The conditions noted are these: E. coli DRC39 acrAB, higher = more signal, called active from +8 up or from −8 down.
Assay [18] is described as follows: growth of efflux-deficient E. coli DRC39 – strain DRC39, OD650, 48 h, E. coli filamentation inducers, primary screen (AID 1179).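 Note: screen aims at cell division blockers that make cells filament.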 The conditions noted are these: E. coli DRC39 delta-acrAB growth, higher = more signal, called active from +8 up or from −8 down.
A short description of assay [19]: viability profiling in RPMI8226 myeloma cells – cell-based, resazurin fluorescence, basal, 24 h, PK04 Diversity Set, profiling panel (AID 1180).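 Note: RPMI8826 multiple myeloma cell line at 5000 cells per well; test concentration not given here.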 The following applies: higher = more signal.
In assay [20] the target is E3 ubiquitin-protein ligase XIAP (Homo sapiens) (UniProt P98170). The assay is described as follows: small molecules binding XIAP protein – biophysical, small-molecule microarray, fluorescence 635 nm, primary screen (AID 1181).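 Note: score merges 667 nm emission and signal to noise over triplicate slides.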 The conditions noted are these: higher = more signal.
Chain of E3 ubiquitin-protein ligase XIAP (Homo sapiens) (P98170 whole entry, looked up): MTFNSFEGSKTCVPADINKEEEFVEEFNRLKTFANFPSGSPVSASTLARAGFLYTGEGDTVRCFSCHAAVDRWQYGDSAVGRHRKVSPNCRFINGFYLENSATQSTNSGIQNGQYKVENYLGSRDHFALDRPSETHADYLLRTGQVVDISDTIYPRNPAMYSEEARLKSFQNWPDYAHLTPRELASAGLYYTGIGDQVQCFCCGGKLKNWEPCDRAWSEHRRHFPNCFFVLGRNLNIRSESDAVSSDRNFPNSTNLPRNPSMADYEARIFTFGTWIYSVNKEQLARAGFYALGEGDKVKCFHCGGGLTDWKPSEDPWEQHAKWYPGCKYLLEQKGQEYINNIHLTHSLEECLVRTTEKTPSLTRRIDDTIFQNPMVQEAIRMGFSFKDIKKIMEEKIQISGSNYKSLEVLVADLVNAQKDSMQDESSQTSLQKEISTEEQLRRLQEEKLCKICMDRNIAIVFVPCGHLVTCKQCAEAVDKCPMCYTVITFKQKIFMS

Chain of Dihydroorotate dehydrogenase (quinone), mitochondrial (Plasmodium falciparum (isolate 3D7)) (Q08210 whole entry, looked up): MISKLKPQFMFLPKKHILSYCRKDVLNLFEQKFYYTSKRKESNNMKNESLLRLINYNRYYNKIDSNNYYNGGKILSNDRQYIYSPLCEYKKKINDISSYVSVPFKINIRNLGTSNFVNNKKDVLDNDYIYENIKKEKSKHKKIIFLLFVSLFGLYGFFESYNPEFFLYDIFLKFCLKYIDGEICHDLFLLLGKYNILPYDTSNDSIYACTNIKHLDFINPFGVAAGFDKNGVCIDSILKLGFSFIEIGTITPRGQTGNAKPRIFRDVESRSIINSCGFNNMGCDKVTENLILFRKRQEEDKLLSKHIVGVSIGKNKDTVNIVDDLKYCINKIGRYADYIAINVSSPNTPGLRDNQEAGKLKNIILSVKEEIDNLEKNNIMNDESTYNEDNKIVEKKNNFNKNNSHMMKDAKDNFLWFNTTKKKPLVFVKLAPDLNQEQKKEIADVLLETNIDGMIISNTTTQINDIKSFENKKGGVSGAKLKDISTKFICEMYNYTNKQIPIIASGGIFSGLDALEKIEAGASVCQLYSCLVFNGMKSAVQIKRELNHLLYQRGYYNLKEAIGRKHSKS

`COCCCNC(=O)[C@@H]1c2ccccc2C(=O)N(C2Cc3ccccc3C2)[C@H]1c1ccc(CO)cc1`: the z-score in assay [1] was 1.12; in assay [2] it was 0.275; in assay [3] it was 0.165; in assay [4] it was 0.155; in assay [5] it was 0.261; in assay [6] it was 2.94. The z-score in assay [7] was -0.17 (inactive); in assay [8], 0.217; in assay [9] it was 0.494; in assay [10], 0.58 (inactive); in assay [11], -0.138; in [12], -0.483 (inactive). For the same compound, the z-score in assay [13] was 0.354 (inactive); in assay [15], 0.388 (inactive); in assay [16], -0.344 (inactive); in [17], 0.722 (inactive); in assay [18] it was 0.468 (inactive); in assay [19], 0.653. In addition, the composite z-score in [14] is -0.774 (inactive); in assay [20], -0.169.
`COc1ccc([Si](C)(C)[C@H]2[C@H](CCO)O[C@@]3(C(=O)N(Cc4ccccc4)c4ccc(N5CCOC5=O)cc43)[C@@H]2C)cc1`: the z-score in [1] was -0.119; in assay [2], -0.325; in assay [3], -2.09; in assay [4] it was -2.13; in [5] it was -3.4; in assay [6], -0.203. In addition, the z-score in [7] is 0.69 (inactive); in [8], -1.11; in [9], -1.68; in assay [10] it was -1.94 (inactive); in assay [11] it was -1.27; in assay [12] it was 1.12 (inactive). In addition, the z-score in assay [13] is -3.35 (inactive); in assay [15] it was 2.41 (inactive); in assay [16], 4.25 (inactive); in assay [17], 0.895 (inactive); in assay [18], 0.0981 (inactive); in assay [19], -2.64. The composite z-score in assay [14] is 0.0738 (inactive); in assay [20], -0.135.
For `COc1cc2c(cc1OC)CN(C(=O)[C@@H]1[C@H]3C(=O)O[C@H](c4ccccc4)[C@H](c4ccccc4)N3[C@H](c3ccc(O)cc3)[C@@]13C(=O)Nc1ccc(C#CCCO)cc13)CC2`, the z-score in [1] is -0.446; in assay [2], -0.423; in [3], -0.314; in assay [4], -0.0118; in assay [5], 0.191; in [6] it was -2.29. Also, the z-score in [7] is 0.0304 (inactive); in assay [8], -0.294; in [9] it was -0.492; in assay [10], 0.156 (inactive); in [11], 0.0462; in [12] it was 1.03 (inactive). For the same compound, the z-score is -1.22 (inactive) in assay [13]; 1.2 (inactive) in assay [15]; 1.66 (inactive) in [16]; 0.437 (inactive) in [17]; 0.258 (inactive) in assay [18]; -0.657 in assay [19]. The composite z-score in assay [14] was 0.838 (inactive); in assay [20] it was -0.269.
In the case of `C=C(C(=O)CC[C@@H](OC(=O)c1ccccc1-c1ccccc1C(=O)O)c1ccccc1OCCO)C(C)C`, the z-score was -0.0081 in assay [1]; 0.707 in assay [2]; -0.188 in assay [3]; -2.67 in assay [4]; -1.92 in assay [5]; -1.1 in assay [6]. The z-score in assay [7] is 0.758 (inactive); in [8], 0.0612; in assay [9] it was -0.281; in assay [10], 0.63 (inactive); in assay [11], 0.942; in [12], -2.55 (inactive). Besides, the z-score in [13] is 0.132 (inactive); in [15], 0.743 (inactive); in assay [16], -0.639 (inactive); in assay [17], 0.475 (inactive); in assay [18], 0.13 (inactive); in assay [19], 0.131. Also, the composite z-score in assay [14] is -1.52 (inactive); in [20] it was 0.209.
For `COC(=O)C(CC#Cc1ccc2c(c1)[C@]1(C(=O)N2)[C@H](C(=O)Nc2nc3ccccc3s2)[C@H]2C(=O)O[C@H](c3ccccc3)[C@H](c3ccccc3)N2[C@@H]1c1ccc(OCCO)cc1)C(=O)OC`, the z-score in assay [1] was 0.686; in [2] it was 1.18; in [3], 1.64; in assay [4], -0.82; in [5], -1.97; in [6], -3.2. Further, the z-score in assay [7] is 1.59 (inactive); in assay [8], -1; in assay [9] it was -0.693; in assay [10] it was 0.0002 (inactive); in [11], 0.885; in [12], -0.0399 (inactive). Moreover, the z-score in assay [13] is 0.973 (inactive); in assay [15] it was 3.52 (inactive); in assay [16] it was -0.367 (inactive); in assay [17], 0.776 (inactive); in [18], 1.42 (inactive); in assay [19] it was -2.38. Moreover, the composite z-score in assay [14] was -3.07 (inactive); in [20] it was -0.0391.
Turning to `CO[C@H]1O[C@H](CO)[C@@H](OC(=O)Nc2cccc(F)c2)[C@H](OC(=O)Nc2ccccc2-c2ccccc2)[C@H]1OC(=O)Nc1ccccc1-c1ccccc1`, the z-score was -4.26 in assay [1]; 0.737 in assay [2]; -4.76 in assay [3]; -3.44 in assay [4]; -4.3 in [5]; 0.0525 in [6]. The z-score was 0.461 (inactive) in assay [7]; -0.936 in assay [8]; -1.88 in assay [9]; -6.1 (inactive) in assay [10]; -4.61 in assay [11]; 0.748 (inactive) in [12]. Also, the z-score in [13] is -5.86 (inactive); in assay [15], 1.16 (inactive); in assay [16], 1.03 (inactive); in assay [17], -0.852 (inactive); in assay [18] it was -0.516 (inactive); in assay [19], -4.87. The composite z-score in assay [14] is 0.791 (inactive); in [20], -0.0925.
For the compound `O=C(CS)NCCCCCNC(=O)[C@@H]1C[C@@H]2C(=O)N[C@@H](Cc3ccccc3)C(=O)N2[C@@H]1c1cccc(OCCO)c1`, the z-score in assay [1] was 0.688; in assay [2], -0.284; in assay [3] it was 1.18; in assay [4], 0.57; in assay [5], 0.521; in assay [6] it was 1.51. Moreover, the z-score is 0.19 (inactive) in [7]; -0.203 in [8]; -0.156 in assay [9]; -0.488 (inactive) in assay [10]; -0.528 in [11]; 0.0575 (inactive) in [12]. Further, the z-score is -0.513 (inactive) in [13]; 0.0067 (inactive) in [15]; 0.647 (inactive) in assay [16]; 0.403 (inactive) in [17]; 0.801 (inactive) in [18]; -0.0412 in assay [19]. For the same compound, the composite z-score is -0.148 (inactive) in assay [14] and -0.0911 in assay [20].
For the compound `C=C(CCCC)C(=O)CC[C@H](OC(C)=O)c1ccc(OCCO)cc1`, the z-score is 0.95 in [1]; 3.04 in assay [2]; -0.0781 in assay [3]; -2.86 in assay [4]; -3.54 in [5]; 0.764 in assay [6]. Further, the z-score in assay [7] is -0.387 (inactive); in assay [8], -0.248; in [9] it was -1.39; in assay [10], 0.697 (inactive); in [11], 0.574; in assay [12] it was -3.3 (inactive). In addition, the z-score in [13] is -0.464 (inactive); in [15], 0.0022 (inactive); in [16] it was -2.33 (inactive); in [17], -0.0158 (inactive); in [18] it was 0.539 (inactive); in assay [19], -0.939. Besides, the composite z-score was -0.788 (inactive) in [14] and 0.648 in [20].
`COCC1C2CC[C@H]3C(OCc4ccc(OC)cc4)OC[C@]4(C)[C@H]3C2=C(CN4C(=O)OC(C)(C)C)[C@H](C)C1COC` (stereo not given in full): the z-score in assay [1] was -0.226; in assay [2], 0.335; in assay [3] it was 0.919; in [4], -2.64; in assay [5], -4.48; in [6], 5.54. Moreover, the z-score in assay [7] was -0.664 (inactive); in assay [8], -0.205; in assay [9] it was -1.22; in assay [10], -0.0834 (inactive); in assay [11], -0.819; in assay [12], -0.316 (inactive). Also, the z-score in assay [13] is -0.79 (inactive); in assay [15], 0.796 (inactive); in assay [16] it was -0.688 (inactive); in assay [17] it was -0.705 (inactive); in assay [18], 0.286 (inactive); in assay [19] it was -0.723. In addition, the composite z-score in [14] was -0.566 (inactive); in assay [20], 0.441.
